The record followed here is PubChem BioAssay (NCI).

Each structure is given as a SMILES string. Values joined by “and” are separate entries in the source; they are usually repeats but may differ in a detail not shown here. Identical values can stand only once. The panel holds about 79,000 compounds, 15% with a hit somewhere; the sample as a whole holds those more often. A structure can be active in one record and inactive in another. Active and inactive are the calls of the source. Cut-off read from the data, not from the text of the source: active = growth inhibition above about 70%; inactive = the rest.

Assay [1] in a line: NCI Yeast Anticancer Drug Screen. Data for the rad50 strain (AID 155).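 Note: 0% = growth of vehicle-only cultures of the same strain.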 To be noted: S. cerevisiae rad50 strain growth inhibition, stronger effect = higher value. In a few lines: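 Growth of the mutant yeast was measured after compound exposure and referenced to vehicle-treated cultures.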
A short description of assay [2]: NCI Yeast Anticancer Drug Screen. Data for the mec2-1 strain (AID 157). Particulars: S. cerevisiae mec2-1 strain, stronger effect = higher value. The method, boiled down:
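Cells of the genetically defined mec2-1 yeast strain are incubated with test compound. Inhibition of growth is calculated against vehicle-treated controls.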

The nature of assay [3]: NCI Yeast Anticancer Drug Screen. Data for the sgs1 mgt1 strain (AID 161).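 Note: 0% = growth of cultures given vehicle only.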 To be noted: S. cerevisiae sgs1 mgt1 strain, stronger effect = higher value. In a few lines: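 Test agents were incubated with a DNA-repair-mutant yeast strain. Growth was then read and compared against vehicle-treated controls.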
A short description of assay [4]: NCI Yeast Anticancer Drug Screen. Data for the cln2 rad14 strain (AID 165).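 Note: 0% = growth equal to vehicle treated cultures.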 Particulars: S. cerevisiae cln2 rad14 strain, stronger effect = higher value. In a few lines: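 The screen exposed genetically defined yeast (cln2 rad14) to test compounds and scored growth inhibition relative to vehicle-treated controls.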
The nature of assay [5]: NCI Yeast Anticancer Drug Screen. Data for the bub3 strain (AID 167). Particulars: S. cerevisiae bub3 mutant strain, stronger effect = higher value. In a few lines: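 Whole-cell yeast assay. The mutant strain was incubated with compounds, and growth inhibition was determined by comparison with vehicle-treated cells.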
A short description of assay [6]: NCI Yeast Anticancer Drug Screen. Data for the mlh1 rad18 strain (AID 175). Particulars: S. cerevisiae mlh1 rad18 strain growth inhibition, stronger effect = higher value. The method, boiled down: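 Compound-treated yeast growth, normalised to vehicle controls. Strain bears defined DNA repair mutations.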
[7] abbreviates: at 5.0 µM (retest, dose inferred, filed as 0.5).
Setting [8] is: at 50.0 µM (retest, dose inferred, filed as 5.0).

On to `O=S(=O)(O)c1ccc(NN(c2c(O)ccc3ccccc23)S(=O)(=O)O)cc1`, for which the growth inhibition is -12% (inactive) in assay [1] (setting [7]); 1% (inactive) in assay [1] (setting [8]); 18.2% (inactive) in assay [1] (at 50.0 µM); -5% (inactive) in assay [2] (setting [7]); -11% (inactive) in assay [2] (setting [8]); -3.1% (inactive) in assay [2] (at 50.0 µM). Besides, the growth inhibition in assay [3] (setting [7]) was -16% (inactive); in assay [3] (setting [8]), -12% (inactive); in assay [3] (at 50.0 µM) it was -19.7% (inactive); in assay [4] (setting [7]), -17% (inactive); in assay [4] (setting [8]), -84% (inactive); in assay [4] (at 50.0 µM), 43.9% (inactive). Besides, the growth inhibition in assay [5] (setting [7]) was -9% (inactive); in assay [5] (setting [8]) it was -10% (inactive); in assay [5] (at 50.0 µM), -29.8% (inactive); in assay [6] (setting [7]) it was -12% (inactive); in assay [6] (setting [8]) it was -19% (inactive); in assay [6] (at 50.0 µM) it was 15.1% (inactive).
As to `Cc1cc(N)c(S)cc1C`, the growth inhibition in assay [1] (setting [7]) was 6% (inactive) and -2% (inactive); in assay [1] (setting [8]) it was 25% (inactive) and 28% (inactive); in assay [1] (at 50.0 µM), 65.1% (inactive) and 25.8% (inactive); in assay [2] (setting [7]) it was -8% (inactive) and 0% (inactive); in assay [2] (setting [8]), 25% (inactive) and 31% (inactive); in assay [2] (at 50.0 µM), 19.9% (inactive) and 24.2% (inactive). The growth inhibition in assay [3] (setting [7]) was 1% (inactive); in assay [3] (setting [8]) it was 44% (inactive) and 37% (inactive); in assay [3] (at 50.0 µM) it was 21.3% (inactive) and 50.4% (inactive); in assay [4] (setting [7]), -1% (inactive) and -7% (inactive); in assay [4] (setting [8]) it was 2% (inactive) and 7% (inactive); in assay [4] (at 50.0 µM) it was -50% (inactive) and 30.4% (inactive). Further, the growth inhibition in assay [5] (setting [7]) was -2% (inactive) and 1% (inactive); in assay [5] (setting [8]) it was 59% (inactive) and 47% (inactive); in assay [5] (at 50.0 µM), 42.9% (inactive) and 75.5% (active); in assay [6] (setting [7]) it was 2% (inactive) and -2% (inactive); in assay [6] (setting [8]), 70% (active) and 40% (inactive); in assay [6] (at 50.0 µM), 59.8% (inactive) and 77% (active).
On to `Cc1nc2c(ccc3[nH]c4ccccc4c32)s1`, for which the growth inhibition in assay [1] (setting [7]) was 7% (inactive); in assay [1] (setting [8]) it was 99% (active); in assay [1] (at 50.0 µM), 90.8% (active); in assay [2] (setting [7]), 9% (inactive); in assay [2] (setting [8]), 99% (active); in assay [2] (at 50.0 µM), 92.5% (active). The growth inhibition in assay [3] (setting [7]) was 16% (inactive); in assay [3] (setting [8]) it was 99% (active); in assay [3] (at 50.0 µM), 91% (active); in assay [4] (setting [7]), -16% (inactive); in assay [4] (setting [8]), 99% (active); in assay [4] (at 50.0 µM), 91% (active). In addition, the growth inhibition in assay [5] (setting [7]) is 8% (inactive); in assay [5] (setting [8]) it was 99% (active); in assay [5] (at 50.0 µM), 91.8% (active); in assay [6] (setting [7]), 10% (inactive); in assay [6] (setting [8]), 99% (active); in assay [6] (at 50.0 µM), 89.9% (active).
Take `CN(C)c1ccc(/C=C/c2ccnc3ccccc23)c(Cl)c1`: the growth inhibition was -7% (inactive) in assay [1] (setting [7]); 10% (inactive) in assay [1] (setting [8]); -1.1% (inactive) and 16.1% (inactive) in assay [1] (at 50.0 µM); -7% (inactive) in assay [2] (setting [7]); -4% (inactive) in assay [2] (setting [8]); 11.4% (inactive) and 3.15% (inactive) in assay [2] (at 50.0 µM). Moreover, the growth inhibition in assay [3] (setting [7]) is -1% (inactive); in assay [3] (setting [8]) it was 35% (inactive); in assay [3] (at 50.0 µM), -0.1% (inactive) and -2% (inactive); in assay [4] (setting [7]), -22% (inactive); in assay [4] (setting [8]), -29% (inactive); in assay [4] (at 50.0 µM), -32.5% (inactive) and 35.4% (inactive). The growth inhibition was -1% (inactive) in assay [5] (setting [7]); 43% (inactive) in assay [5] (setting [8]); -1% (inactive) and 23.1% (inactive) in assay [5] (at 50.0 µM); -13% (inactive) in assay [6] (setting [7]); 28% (inactive) in assay [6] (setting [8]); -5.45% (inactive) and -11.5% (inactive) in assay [6] (at 50.0 µM).
Regarding `CSc1ncnc2c1ncn2C1OC(CO)C(O)C1O` (stereo unspecified), the growth inhibition in assay [1] (setting [7]) is 2% (inactive); in assay [1] (setting [8]), 9% (inactive); in assay [1] (at 50.0 µM), 8.95% (inactive) and 3.25% (inactive); in assay [2] (setting [7]), -10% (inactive); in assay [2] (setting [8]) it was -1% (inactive); in assay [2] (at 50.0 µM), 14.7% (inactive) and 17.6% (inactive). Besides, the growth inhibition in assay [3] (setting [7]) is -5% (inactive); in assay [3] (setting [8]), 1% (inactive); in assay [3] (at 50.0 µM), 3.1% (inactive) and -2.35% (inactive); in assay [4] (setting [7]) it was -1% (inactive); in assay [4] (setting [8]) it was -3% (inactive); in assay [4] (at 50.0 µM), 38.9% (inactive) and -38.6% (inactive). Further, the growth inhibition in assay [5] (setting [7]) was -3% (inactive); in assay [5] (setting [8]), -7% (inactive); in assay [5] (at 50.0 µM), 0.05% (inactive) and 13.2% (inactive); in assay [6] (setting [7]), 14% (inactive); in assay [6] (setting [8]) it was 0% (inactive); in assay [6] (at 50.0 µM), -10.1% (inactive) and 1.6% (inactive).
As for `O=P(C(=S)NC1CC2C=CC1C2)(c1ccccc1)c1ccccc1` (stereo unspecified), the growth inhibition in assay [1] (setting [7]) is 27% (inactive); in assay [1] (setting [8]), 93% (active); in assay [1] (at 50.0 µM) it was 48% (inactive); in assay [2] (setting [7]) it was 7% (inactive); in assay [2] (setting [8]), 94% (active); in assay [2] (at 50.0 µM), 51.1% (inactive). For the same molecule, the growth inhibition in assay [3] (setting [7]) was 2% (inactive); in assay [3] (setting [8]), 90% (active); in assay [3] (at 50.0 µM), 26.4% (inactive); in assay [4] (setting [7]), 12% (inactive); in assay [4] (setting [8]), 85% (active); in assay [4] (at 50.0 µM), 73.4% (active). Moreover, the growth inhibition in assay [5] (setting [7]) was -3% (inactive); in assay [5] (setting [8]) it was 92% (active); in assay [5] (at 50.0 µM), 34.1% (inactive); in assay [6] (setting [7]) it was -31% (inactive); in assay [6] (setting [8]), 90% (active); in assay [6] (at 50.0 µM), 86.7% (active).
As to `O=C(O)c1ccc(C(c2ccccc2)c2ccccc2)cc1`, the growth inhibition is -19% (inactive) in assay [1] (setting [7]); 100% (active) in assay [1] (setting [8]); 97% (active) in assay [1] (at 50.0 µM); 10% (inactive) in assay [2] (setting [7]); 100% (active) in assay [2] (setting [8]); 97.2% (active) in assay [2] (at 50.0 µM). Also, the growth inhibition in assay [3] (setting [7]) was 11% (inactive); in assay [3] (setting [8]), 99% (active); in assay [3] (at 50.0 µM) it was 98% (active); in assay [4] (setting [7]), -11% (inactive); in assay [4] (setting [8]), 99% (active); in assay [4] (at 50.0 µM), 96.3% (active). Also, the growth inhibition in assay [5] (setting [7]) is -1% (inactive); in assay [5] (setting [8]), 99% (active); in assay [5] (at 50.0 µM), 98.3% (active); in assay [6] (setting [7]) it was 8% (inactive); in assay [6] (setting [8]), 99% (active); in assay [6] (at 50.0 µM) it was 98% (active).
